HT1080 IDH1KD tx: qHTS for induction of synthetic lethality in tumor cells producing 2HG: qHTS for the HT-1080-IDH1KD cell line | HT-1080 IDH1 knockdown viability, ATP luminescence, 48 h | Potency, µM (titrated, usually from 46.1 µM), actives largely listed as cytotoxic | 360,000 compounds, 2% hits
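Using the IDH1-knockdown HT-1080 line run in the same batch and compound series as the NT line, viability after 48 h at 37 °C was determined by CellTiter-Glo luminescence and expressed as % activity.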
HT1080-NT tox: qHTS for induction of synthetic lethality in tumor cells producing 2HG: qHTS for the HT-1080-NT fibrosarcoma cell line; 360,000 compounds, 1.6% hits; Potency, µM (highest dose often 46.1 µM), usual class: cytotoxic; AID 686970, 2013; HT-1080-NT fibrosarcoma viability, CellTiter-Glo ATP luminescence, 48 h;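 further: NT is the 2HG producing partner of a matched IDH1 knockdown line; nearly all actives have a fitted effect of over 55% in size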
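750 cells/well, RPMI + 5% FBS; 2 h settle, compound pin-transfer, 48 h at 37 degrees C. CellTiter-Glo 10 min RT, luminescence. Normalized to DMSO and media-only wells.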
MCF10A rerep: A quantitative high throughput screen for small molecules that induce DNA re-replication in MCF 10a normal breast cells | MCF 10A DNA re-replication, Hoechst nuclear intensity, 48 h | Potency, µM (series often up to 46.1 µM), usual class: activators | 350,000 compounds, 2.9% hits | AID 624296, 2012; further: nearly all actives have a fitted effect of over 50% in size
SW480 rerep: A quantitative high throughput screen for small molecules that induce DNA re-replication in SW480 colon adenocarcinoma cells; SW480 DNA re-replication, Hoechst DNA content imaging, 48 h; Potency, µM (titrated, usually from 46.1 µM), actives largely listed as activators; 340,000 compounds, 1.8% hits; AID 624297, 2012; further: nearly all actives have a fitted effect of over 55% in size
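Per well, 250 cells were exposed to pinned compound for 48 hr. Nuclear DNA was visualised with Hoechst (40 min, 37 C) and total object intensity recorded by fluorescence scanning.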
KB-V1 MDR tox: qHTS assay for MDR1-selective chemotherapeutics: Primary screen using the drug-selected MDR subline cells KB-V1 | KB-V1 MDR cells viability, CellTiter-Glo, 72 h | Potency, µM (titrated, usually from 46.1 µM), most hits filed as cytotoxic | 400,000 compounds, 3.4% hits; further: nearly all actives have a fitted effect of over 60% in size
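Cytotoxicity via CellTiter-Glo luminescence after 72 h compound exposure at 37 degrees C. Cells: drug-selected KB-V1 line, DMEM phenol-red free plus 10% FBS. Compounds tested at multiple concentrations; normalized data fitted to concentration-effect curves.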
KB-3-1 tox: qHTS assay for MDR1-selective chemotherapeutics: Primary screen using the parental adenocarcinoma cell KB-3-1 | AID 1347075, 2019 | 400,000 compounds, 1.4% hits | Potency, µM (top dose mostly 46.1 µM), most hits filed as cytotoxic | KB-3-1 viability, CellTiter-Glo ATP luminescence, 72 h; further: nearly all actives have a fitted effect of over 60% in size
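Parental KB-3-1 viability, qHTS format: 72 h compound exposure, 37 °C; CellTiter-Glo; media-only wells and DMSO plates as controls; concentration-effect fits on corrected data.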
Each line names hits and unclear results; the compound was inactive in the other large screens; ! = not active in a repeat. Sampled rows, rich in hits. Any-hit rate of the full collection: about 7.9%. The call rests on the fitted dose curve; in most records, active means well fitted curve in the direction sought with a large enough effect; inconclusive means small, poorly fitted or top-dose-only effect, or another doubt; inactive means no such curve, though single readings can be large; an effect the other way counts as inactive or inconclusive.

CN(CC(=O)Nc1ccc(Cl)cc1)c1ccc(S(=O)(=O)N2CCCCC2)cc1[N+](=O)[O-]	HT1080 IDH1KD tx inconclusive, KB-V1 MDR tox 16µM, KB-3-1 tox inconclusive
CCCCn1c(=O)[nH]c(=O)c2c1nc(-c1ccc(OCCC)c(OCC)c1)n2CCOC	MCF10A rerep 23µM
COC(=O)c1ccc(CN2CCCC(CO)(Cc3ccccc3F)C2)cc1 (stereo unspecified)	MCF10A rerep inconclusive, SW480 rerep inconclusive
O=C(NNC(=O)c1cccc(S(=O)(=O)N2CCN(c3ccccc3)CC2)c1)c1ccc(Cl)cc1	MCF10A rerep inconclusive, KB-V1 MDR tox 16µM
Nc1c(C(=O)c2ccccc2)sc2nsc(SCCN3CCOCC3)c12	HT1080 IDH1KD tx inconclusive, MCF10A rerep 13µM, SW480 rerep inconclusive, KB-V1 MDR tox inconclusive
CN(C)CCCN(C(=O)c1ccc(S(=O)(=O)N2CCCC2)cc1)c1nc2ccc(Br)cc2s1	HT1080 IDH1KD tx 23µM, HT1080-NT tox 21µM, KB-3-1 tox inconclusive
OC(c1ccccc1)(c1nc(-c2cc3ccccc3o2)cs1)C(F)(F)F (stereo unspecified)	HT1080 IDH1KD tx inconclusive, HT1080-NT tox 16µM, KB-V1 MDR tox inconclusive, KB-3-1 tox 23µM (no result: MCF10A rerep, SW480 rerep)
CCOC(=O)c1ccc2c(c1)N(CC(=O)Nc1ccc(C)cc1C)C(=O)c1ccccc1S2	none (no result: HT1080 IDH1KD tx, HT1080-NT tox, MCF10A rerep, SW480 rerep)
Cc1cccc2sc(NNC(=O)c3ccc(S(=O)(=O)N4CCCC(C)C4)cc3)nc12 (stereo unspecified)	HT1080 IDH1KD tx 21µM, HT1080-NT tox inconclusive, MCF10A rerep inconclusive, SW480 rerep 7.3µM, KB-3-1 tox 5.2µM
Cc1ccc(CNC(C)c2ccccc2)s1 (stereo unspecified)	none (no result: HT1080 IDH1KD tx, HT1080-NT tox, MCF10A rerep, SW480 rerep)
Cn1c(=O)c(=O)n(C)c2cc(S(=O)(=O)CCC(=O)Nc3c(F)c(F)c(F)c(F)c3F)ccc21	KB-V1 MDR tox inconclusive
Cc1nn(CCCC(=O)Nc2cc(Oc3ccccc3)cc([N+](=O)[O-])c2)c(C)c1[N+](=O)[O-]	MCF10A rerep inconclusive, KB-V1 MDR tox 8.2µM, KB-3-1 tox inconclusive
COc1ccc(-n2nnnc2CNC(=O)c2ccc3c(c2)OCO3)cc1	KB-V1 MDR tox inconclusive
O=C(O)c1cccc(-c2csc(C(O)(c3ccccc3)C(F)(F)F)n2)c1 (stereo unspecified)	none (no result: MCF10A rerep, SW480 rerep)
COc1cc2ccc(=O)oc2c(O[C@@H]2O[C@H](CO)[C@@H](O)[C@H](O)[C@H]2O)c1O	MCF10A rerep 16µM, SW480 rerep 8.2µM!
COC(=O)c1c(NC(=O)c2ccccc2)sc(Cc2ccccc2)c1C	MCF10A rerep inconclusive, KB-V1 MDR tox 13µM
OC(Cn1ccnc1)c1ccc(Cl)cc1Cl (stereo unspecified)	KB-V1 MDR tox inconclusive, KB-3-1 tox inconclusive
CSc1nc(N)nc2c1ncn2CC(=O)NCC1CCCO1 (stereo unspecified)	none
O=C(NNC1=C(C(=O)C(F)(F)F)CCC1)c1ccc(Br)cc1	HT1080 IDH1KD tx 10µM, HT1080-NT tox inconclusive, MCF10A rerep inconclusive, SW480 rerep 9.2µM
O=c1c2cnn(-c3ccccc3)c2nc(-c2ccco2)n1-c1ccccc1	MCF10A rerep inconclusive, KB-V1 MDR tox 5.2µM, KB-3-1 tox 15µM
CCOc1ccc(NC(=O)CSc2nnc3scc(-c4ccc(Cl)cc4)n23)cc1	none (no result: HT1080 IDH1KD tx, HT1080-NT tox, MCF10A rerep, SW480 rerep)
Cc1nn2c(NCCN(C)C)c3c(nc2c1-c1ccccc1)CCCC3	HT1080 IDH1KD tx 15µM, HT1080-NT tox 15µM, SW480 rerep inconclusive, KB-V1 MDR tox inconclusive
Cc1cccc(C(=O)Nc2ccc(S(=O)(=O)N3CCC(c4nc5ccccc5s4)CC3)cc2)c1	none (no result: HT1080 IDH1KD tx, HT1080-NT tox, MCF10A rerep, SW480 rerep)
COc1ccc(C)cc1NC(=O)c1cc(S(=O)(=O)N2CCc3ccccc3C2)ccc1F	KB-3-1 tox inconclusive (no result: HT1080 IDH1KD tx, HT1080-NT tox, MCF10A rerep, SW480 rerep)
Cc1ccc(S(=O)(=O)c2nnn3c2nc(Nc2ccc(C(C)C)cc2)c2sccc23)cc1C	none (no result: HT1080 IDH1KD tx, HT1080-NT tox, MCF10A rerep, SW480 rerep)
Cc1ccc(-n2cc(CNCCCn3ccnc3C)c(-c3ccc(F)cc3)n2)cc1	HT1080 IDH1KD tx inconclusive, HT1080-NT tox 20.6µM, MCF10A rerep inconclusive, SW480 rerep inconclusive, KB-V1 MDR tox 20.6µM, KB-3-1 tox inconclusive
O=C(NCCN1CCOCC1)c1cc(Cl)ccc1Cl	none
O=C(Nc1ccc(Cl)cn1)c1cccc2c(Br)cccc12	HT1080 IDH1KD tx inconclusive, HT1080-NT tox inconclusive, MCF10A rerep inconclusive, SW480 rerep inconclusive, KB-3-1 tox 12µM
Cc1cc(C(=O)N/N=C/C=C/c2ccccc2)n[nH]1	HT1080 IDH1KD tx inconclusive, SW480 rerep inconclusive
COc1ccccc1CNS(=O)(=O)CCNCCc1ccccc1	MCF10A rerep 21µM
Cc1cc(=O)c(C(=O)Nc2cccc(C(=O)NC3CC3)c2)nn1-c1ccccc1Cl	SW480 rerep inconclusive, KB-3-1 tox inconclusive
COCCNC(=O)c1ccccc1NC(=O)Cc1ccccc1	none
COc1ccc(NC(=O)C2=CC(c3ccc4c(c3)OCO4)=NS(=O)(=O)N2C)cc1	none (no result: HT1080 IDH1KD tx, HT1080-NT tox, MCF10A rerep, SW480 rerep)
Cc1cc(C)cc(-n2c(C)cc(/C=N/NC(=O)CSc3ncccn3)c2C)c1	HT1080 IDH1KD tx inconclusive, HT1080-NT tox inconclusive, MCF10A rerep 18µM, SW480 rerep inconclusive, KB-V1 MDR tox inconclusive, KB-3-1 tox inconclusive
Cn1c(C(=O)NCCN2CCOCC2)cc2c(=O)n3ccccc3nc21	MCF10A rerep inconclusive, SW480 rerep inconclusive
Cn1c(=O)c2[nH]c(NN=Cc3cccc(Br)c3)nc2n(C)c1=O	MCF10A rerep inconclusive, SW480 rerep inconclusive, KB-V1 MDR tox inconclusive
O=C1CCC(/C=C/c2ccccc2)=NN1	KB-V1 MDR tox 5.2µM, KB-3-1 tox inconclusive
CC(C)CC(=O)C1=C(O)C(=O)N(Cc2ccccc2)C1c1ccccc1 (stereo unspecified)	none
COc1ccccc1N1CCN(S(=O)(=O)c2c(C)sc3ncn(CC(=O)Nc4ccc(C)cc4Br)c(=O)c23)CC1	KB-V1 MDR tox inconclusive (no result: HT1080 IDH1KD tx, HT1080-NT tox, MCF10A rerep, SW480 rerep)

Assay outcomes from PubChem.
